# Laboratory results taken from PubChem BioAssay (NCATS).
# Results filed as inconclusive are left out. A call without a number means that no potency is given here. The source made the active and inactive calls. Unless noted, the call rests on the fitted dose curve; in most records, active means well fitted curve in the direction sought with a large enough effect; inconclusive means small, poorly fitted or top-dose-only effect, or another doubt; inactive means no such curve, though single readings can be large; an effect the other way counts as inactive or inconclusive.
# Tests used:
# [1] = target: Cytochrome P450 3A4 (Homo sapiens) (UniProt P08684); test: qHTS Assay for Inhibitors and Substrates of Cytochrome P450 3A4 (AID 884); further: nearly all actives have a fitted effect of over 50% in size
# Sequence of Cytochrome P450 3A4 (Homo sapiens) (P08684 whole entry, looked up): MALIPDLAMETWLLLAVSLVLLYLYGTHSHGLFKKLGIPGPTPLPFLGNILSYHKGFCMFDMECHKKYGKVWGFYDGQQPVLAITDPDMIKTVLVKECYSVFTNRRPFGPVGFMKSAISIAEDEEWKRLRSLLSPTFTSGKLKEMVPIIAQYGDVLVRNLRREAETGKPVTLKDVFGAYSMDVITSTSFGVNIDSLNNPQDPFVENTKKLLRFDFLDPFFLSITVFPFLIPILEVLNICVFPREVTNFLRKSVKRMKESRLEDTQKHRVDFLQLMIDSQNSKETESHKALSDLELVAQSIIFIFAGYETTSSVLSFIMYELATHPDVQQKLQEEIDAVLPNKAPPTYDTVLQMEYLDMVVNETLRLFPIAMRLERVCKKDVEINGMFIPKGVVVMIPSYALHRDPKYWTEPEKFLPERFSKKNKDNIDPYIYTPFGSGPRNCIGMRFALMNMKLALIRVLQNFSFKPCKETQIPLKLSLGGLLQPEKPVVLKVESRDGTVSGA
# Outline: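 Luminescent readout of luciferin produced by CYP3A4 (20 nM) dealkylation of Luciferin-PPXE, 25 uM (its KM). NADPH-driven reaction ran 60 min at RT after 10 min compound preincubation; data scaled to 57 uM ketoconazole as 100% inhibition.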
# [2] = Confirmation and Secondary Assay for Modulators of Hemoglobin Beta Chain Splicing at IVS2 654 locus (AID 910);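 further: HeLa cells stably carrying EGFP split by mutant beta-globin IVS2-654 intron; per-well total GFP intensity by laser scanning cytometry after 2-day treatment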
# Outline: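 Readout: per-well total peak green fluorescence (488 nm ex, 500–520 nm em) from objects 5–250 µm, reflecting correct splicing of an EGFP-654 reporter. Compounds were applied for 2 days at 37 °C to overnight-plated HeLa EGFP-654 cells; controls were DMSO and 500 nM IVS2-654 PNA.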
# [3] = qHTS Assay for Lipid Storage Modulators (AID 1519; calls by dose curve); conditions: Drosophila S3 cells, BODIPY lipid droplet/cell ratio, laser cytometry, cells loaded with oleic acid
# Outline: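 Cells seeded at 5,000 per well were treated with compounds over a concentration series and loaded with oleic acid (400 uM, as added). Lipid droplet fluorescence (488 nm excitation, 500-530 nm channel) was read by laser-scanning cytometry and normalized to 20 uM Triacsin C.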
# [4] = target: ATP-dependent 6-phosphofructokinase (Trypanosoma brucei brucei) (UniProt O15648); test: qHTS Assay to Find Inhibitors of T. brucei phosphofructokinase: hit validation (AID 492961);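 further: luminescence reports ADP formed as PFK phosphorylates fructose-6-phosphate with ATP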
# Sequence of ATP-dependent 6-phosphofructokinase (Trypanosoma brucei brucei) (O15648 whole entry, looked up): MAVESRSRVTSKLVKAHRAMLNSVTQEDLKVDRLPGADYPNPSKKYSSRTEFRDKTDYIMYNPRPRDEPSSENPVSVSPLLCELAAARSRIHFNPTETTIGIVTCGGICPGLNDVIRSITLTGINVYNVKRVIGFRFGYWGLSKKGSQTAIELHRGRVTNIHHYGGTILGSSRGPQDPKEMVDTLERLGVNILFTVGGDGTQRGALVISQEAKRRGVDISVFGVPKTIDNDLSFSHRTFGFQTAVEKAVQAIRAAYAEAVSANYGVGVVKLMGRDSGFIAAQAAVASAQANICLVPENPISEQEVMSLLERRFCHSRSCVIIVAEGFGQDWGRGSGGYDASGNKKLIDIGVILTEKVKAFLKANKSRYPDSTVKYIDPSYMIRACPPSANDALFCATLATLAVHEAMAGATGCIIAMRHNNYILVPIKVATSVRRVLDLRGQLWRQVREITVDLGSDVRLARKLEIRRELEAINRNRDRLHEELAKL
# Outline: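 Measures ADP output of PFK (1.25 nM) at 0.1 mM ATP, 0.5 mM F6P, pH 8.0 TEA buffer with 5 mM MgCl2. No-enzyme wells define full inhibition; uninhibited enzyme wells define zero.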
# [5] = target: Ubiquitin carboxyl-terminal hydrolase 1 (Homo sapiens) (UniProt O94782); test: Inhibitors of USP1/UAF1: Pilot qHTS (AID 504865);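 further: rhodamine fluorescence freed from ubiquitin-rhodamine substrate followed over time; top concentration of the series differs between compounds; nearly all actives have a fitted effect of over 35% in size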
# Sequence of Ubiquitin carboxyl-terminal hydrolase 1 (Homo sapiens) (O94782 whole entry, looked up): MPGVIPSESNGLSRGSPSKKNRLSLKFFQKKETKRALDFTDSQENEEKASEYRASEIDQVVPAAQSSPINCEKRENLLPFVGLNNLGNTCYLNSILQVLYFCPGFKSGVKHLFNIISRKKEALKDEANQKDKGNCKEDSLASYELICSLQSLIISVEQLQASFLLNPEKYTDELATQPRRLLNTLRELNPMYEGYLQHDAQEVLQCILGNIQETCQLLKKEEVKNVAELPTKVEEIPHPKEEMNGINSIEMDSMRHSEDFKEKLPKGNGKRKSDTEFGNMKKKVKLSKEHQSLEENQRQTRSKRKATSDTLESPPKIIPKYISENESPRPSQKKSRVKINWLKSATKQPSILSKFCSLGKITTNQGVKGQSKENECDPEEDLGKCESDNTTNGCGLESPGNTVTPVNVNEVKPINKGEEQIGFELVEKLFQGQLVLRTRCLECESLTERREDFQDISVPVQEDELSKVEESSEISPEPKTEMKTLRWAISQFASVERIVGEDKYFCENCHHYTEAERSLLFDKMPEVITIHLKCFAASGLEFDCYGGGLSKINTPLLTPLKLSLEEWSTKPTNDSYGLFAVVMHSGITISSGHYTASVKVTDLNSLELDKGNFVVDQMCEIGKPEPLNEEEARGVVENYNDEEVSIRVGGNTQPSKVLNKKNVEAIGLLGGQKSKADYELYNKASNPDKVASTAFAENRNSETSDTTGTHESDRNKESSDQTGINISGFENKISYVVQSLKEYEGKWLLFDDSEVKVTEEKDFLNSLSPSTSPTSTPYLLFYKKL
# Outline: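 Deubiquitinase activity followed as kinetic rhodamine fluorescence release from 150 nM Ub-Rho. 1 nM USP1/UAF1 with compound, after 15 min room-temperature preincubation, in HEPES pH 7.8 buffer containing TCEP, EDTA, BSA and Tween-20.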
# [6] = target: Luciferin 4-monooxygenase (Photinus pyralis) (UniProt P08659); test: Biochemical firefly luciferase enzyme assay for NPC (AID 624030);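 further: purified P. pyralis luciferase at 10 nM with luciferin and ATP substrate; nearly all actives have a fitted effect of over 70% in size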
# Sequence of Luciferin 4-monooxygenase (Photinus pyralis) (P08659 whole entry, looked up): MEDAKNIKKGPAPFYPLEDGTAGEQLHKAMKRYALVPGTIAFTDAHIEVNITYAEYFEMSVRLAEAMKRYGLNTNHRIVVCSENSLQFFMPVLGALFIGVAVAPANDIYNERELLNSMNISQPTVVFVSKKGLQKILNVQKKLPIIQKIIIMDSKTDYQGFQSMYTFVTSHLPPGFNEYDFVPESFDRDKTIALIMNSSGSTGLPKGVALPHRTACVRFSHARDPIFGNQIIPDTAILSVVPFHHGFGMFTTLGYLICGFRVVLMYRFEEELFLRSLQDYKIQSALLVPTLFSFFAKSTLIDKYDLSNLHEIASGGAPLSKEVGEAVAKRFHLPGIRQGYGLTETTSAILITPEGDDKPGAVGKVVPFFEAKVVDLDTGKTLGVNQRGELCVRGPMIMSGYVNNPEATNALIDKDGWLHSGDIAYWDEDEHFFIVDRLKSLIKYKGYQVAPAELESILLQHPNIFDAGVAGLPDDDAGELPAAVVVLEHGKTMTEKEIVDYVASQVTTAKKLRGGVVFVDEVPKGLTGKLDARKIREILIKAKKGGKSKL
# Outline: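 Direct inhibition of firefly luciferase enzyme (10 nM final, 50 mM Tris Acetate) assessed by luminescence within 5 minutes. Percent activity scaled between DMSO and PTC124 positive control, with concentration-effect curves classified by fit quality and response.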
# [7] = S16 Schwann cell viability assay (CellTiter-Glo assay) (AID 624031);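 further: cellular ATP luminescence as a viability measure; nearly all actives have a fitted effect of over 70% in size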
# Outline: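 Native S16 rat Schwann cells, 500-750 cells/well in DMEM with 10% FBS, dosed with compound after overnight culture and incubated 24h at 37 degree Celsius/5% CO2. Viability by CellTiter-Glo luminescence; % activity normalized to no-cell wells and DMSO-treated cells.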
# [8] = S16 Schwann cell PMP22 intronic element firefly luciferase assay (AID 624032); further: nearly all actives have a fitted effect of over 30% in size
# Outline: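 Luciferase reporter of PMP22 intronic-element expression in stably transfected S16 rat Schwann cells, read by ONE-Glo luminescence after 24 h compound exposure at 37 C. Activity scaled between DMSO (0%) and positive-control PTC124; concentration-effect curves quality-classified.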
# [9] = Primary qHTS for inhibitors of SARS-S pseudo-typed particle cell entry (AID 1479145; calls by dose curve; further: potency means the concentration at half of the fitted maximal effect; nearly all actives have a fitted effect of over 45% in size); conditions: outcome: dose series up to 57.1 µM unless noted
# [10] = Primary qHTS for inhibitors of MERS-S pseudo-typed particle cell entry (AID 1479149; calls by dose curve; further: nearly all actives have a fitted effect of over 60% in size); conditions: outcome: dose series up to 57.1 µM unless noted
# [11] = Primary qHTS to identify inhibitors of SARS-CoV-2 cell entry (AID 1645846; calls by dose curve; further: nearly all actives have a fitted effect of over 45% in size); conditions: SARS-CoV-2 pseudovirus cell entry assay, luminescence; activity change, negative = inhibition: at 57.1 µM (top of the series) unless noted
# Outline: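 Entry measured by luciferase signal 48 h after adding SARS-CoV-2-S pseudotyped MLV particles to HEK293-ACE2 cells preincubated 1 h with compounds. Normalisation: bald particles and spike particles.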
# [12] = NCATS anti-infectives library activity on HEK293 viability as a counter-qHTS vs the C. elegans viability qHTS (AID 1745854); further: potency means the concentration at half of the fitted maximal effect
# Outline: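 CellTiter-Glo luminescence, read on a CCD imager, scored viability of HEK293 cells after 24 hr compound exposure at 37C. Library tested in several concentrations, 1:5 steps, up to 41.7 uM; digitonin served as control.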
# [13] = NCATS anti-infectives library activity on the primary C. elegans qHTS viability assay (AID 1745855; calls by dose curve; further: potency means the concentration at half of the fitted maximal effect)
# Outline: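 Titration-based screen in worms: eggs hatched overnight in M9, L1 larvae fed TOP10 capsules in S medium with compound, incubated 21 °C for 7 days; fluorescent objects gated by size and intensity at days 0, 3 and 7.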
# [14] = target: Glutathione peroxidase 1 (Homo sapiens) (UniProt P07203); test: Primary qHTS Assay for Inhibitors of Recombinant Selenoprotein Glutathione Peroxidase 1 (GPX1) (AID 1845191); further: nearly all actives have a fitted effect of over 65% in size
# Sequence of Glutathione peroxidase 1 (Homo sapiens) (P07203 whole entry, looked up): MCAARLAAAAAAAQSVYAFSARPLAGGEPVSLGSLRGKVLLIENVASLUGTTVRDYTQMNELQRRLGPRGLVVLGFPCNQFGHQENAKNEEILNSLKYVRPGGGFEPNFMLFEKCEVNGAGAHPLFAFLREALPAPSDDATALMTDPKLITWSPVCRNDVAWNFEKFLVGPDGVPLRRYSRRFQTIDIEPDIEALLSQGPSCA
# Outline: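 NADPH consumption tracked by fluorescence at 340/450 nm between t=0 and t=15 min, room temperature. Final mix: 10 nM GPX1, 100 nM glutathione reductase, 1 mM GSH, 0.5 mM NADPH, 0.5 mM cumene hydroperoxide, 0.01% BSA; 30 min compound–enzyme preincubation.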
# [15] = target: Phospholipid hydroperoxide glutathione peroxidase GPX4 (Homo sapiens) (UniProt P36969); test: Primary qHTS Assay for Inhibitors of Recombinant Selenoprotein Glutathione Peroxidase 4 (GPX4) (AID 1845192); further: nearly all actives have a fitted effect of over 65% in size
# Sequence of Phospholipid hydroperoxide glutathione peroxidase GPX4 (Homo sapiens) (P36969 whole entry, looked up): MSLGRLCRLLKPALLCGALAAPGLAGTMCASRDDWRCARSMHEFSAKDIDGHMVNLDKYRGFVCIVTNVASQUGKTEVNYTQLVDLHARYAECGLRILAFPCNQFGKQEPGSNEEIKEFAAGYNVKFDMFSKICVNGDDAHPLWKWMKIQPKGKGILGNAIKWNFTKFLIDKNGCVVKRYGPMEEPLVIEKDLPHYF
# Outline: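 NADPH consumption followed by fluorescence at 340/450 nm, t=0 and after 15 min at room temperature. Reaction started with cumene hydroperoxide (0.5 mM final) after 30 min compound–GPX4 preincubation; final 200 nM GPX4, 100 nM GR, 1 mM GSH, 0.5 mM NADPH.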
# [16] = qHTS profiling for inhibitors of Plasmodium falciparum proliferation (AID 504749); further: nearly all actives have a fitted effect of over 60% in size; further: potency means the concentration at half of the fitted maximal effect; conditions: P. falciparum in erythrocytes, SYBR Green DNA, 72 h, at 28.7 µM (top of the series)
# Outline: (§1)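 In a 72 h erythrocytic culture (37 C, humidified, 5% CO2) at 2.5% hematocrit and 0.3% starting parasitemia, compounds were tested; SYBR Green I in detergent lysis buffer stained parasite DNA overnight.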
# 7G8 = test: as above; conditions: P. falciparum in erythrocytes, SYBR Green DNA, 72 h; series mostly up to 12.8 µM
# Outline: as §1
# AA1029 = test: as above; conditions: P. falciparum in erythrocytes, SYBR Green DNA, 72 h; series mostly up to 28.7 µM
# Outline: as §1
# AS120 = test: as above; conditions: P. falciparum in erythrocytes, SYBR Green DNA, 72 h; series mostly up to 28.7 µM
# Outline: as §1
# ATS95 = test: as above; conditions: P. falciparum in erythrocytes, SYBR Green DNA, 72 h; series mostly up to 28.7 µM
# Outline: as §1
# C2A = test: as above; conditions: P. falciparum in erythrocytes, SYBR Green DNA, 72 h; series mostly up to 28.7 µM
# Outline: as §1
# CP185 = test: as above; conditions: P. falciparum in erythrocytes, SYBR Green DNA, 72 h; series mostly up to 28.7 µM
# Outline: as §1
# CP192 = test: as above; conditions: P. falciparum in erythrocytes, SYBR Green DNA, 72 h; series mostly up to 28.7 µM
# Outline: as §1
# CP201 = test: as above; conditions: P. falciparum in erythrocytes, SYBR Green DNA, 72 h; series mostly up to 28.7 µM
# Outline: as §1
# CP203 = test: as above; conditions: P. falciparum in erythrocytes, SYBR Green DNA, 72 h; series mostly up to 28.7 µM
# Outline: as §1
# CP211 = test: as above; conditions: P. falciparum in erythrocytes, SYBR Green DNA, 72 h; series mostly up to 28.7 µM
# Outline: as §1
# CP215 = test: as above; conditions: P. falciparum in erythrocytes, SYBR Green DNA, 72 h; series mostly up to 28.7 µM
# Outline: as §1
smiles,measurement,setting,value
CC(=O)OC1C[C@H](O[C@@H]2C(O)C[C@H](O[C@@H]3C(O)C[C@@H](OC4CC[C@]5(C)C(CCC6C5CC(O)[C@@]5(C)C(C7=CC(=O)OC7)CC[C@@]65O)C4)OC3C)OC2C)O[C@H](C)[C@H]1O[C@H]1OC(CO)C(O)C(O)C1O (stereo not given in full),Potency,[1],inactive
same,Potency,[2],inactive
same,"activity change, negative = inhibition",[3]; at 57.5 µM (top of the series),1.49% (inactive)
same,max response,[3]; measured here: cell count channel max response,20.6%
same,max response,[3]; measured here: lipid channel max response,24.4%
same,Potency,[4],inactive
same,Potency,[5],inactive
same,Potency,[6],inactive
same,Potency,[7],inactive
same,Potency,[8],inactive
same,Potency,[9],0.794 µM (active)
same,Potency,[10],inactive
same,"activity change, negative = inhibition",[11],-96.3%
same,Potency,[12],0.199 µM (active)
same,Potency,[13],8.16 µM (active)
same,Potency,[14],inactive
same,Potency,[15],inactive
same,"activity, negative = inhibition",[16]; parasite line A,-17.9% (inactive)
same,"activity, negative = inhibition",[16]; parasite line B,17.8% (inactive)
same,Potency,7G8,8.91 µM (active)
same,Potency,AA1029,inactive
same,Potency,AS120,inactive
same,Potency,ATS95,inactive
same,Potency,C2A,inactive
same,Potency,CP185,inactive
same,Potency,CP192,inactive
same,Potency,CP201,inactive
same,Potency,CP203,inactive
same,Potency,CP211,inactive
same,Potency,CP215,inactive
